# Results published in paper PMC5540273 (PLoS ONE, 2017).
# 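Also: kd values determined as follow-up on hits from a single-replicate KINOMEscan panel screen.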
compound,measurement,setting,value
O=C(Nc1n[nH]c2cc(-c3ccsc3)ccc12)C1CC1 [SB-732932],Kd,PRKD1,> 10000 nM
CN1c2ccc(-c3ccc(C(N)=O)cc3)cc2-c2[nH]ncc2S1(=O)=O,Kd,PRKD2,> 10000 nM
CC[C@@H]1CO[C@H](C(=O)Nc2ccccc2)CN1c1cc(-c2ccc3c(N)n[nH]c3c2)nc(NC)n1 [GSK2376236],Kd,PRKX,130 nM
CNc1nc(-c2ccc3c(N)n[nH]c3c2)cc(N2C[C@@H](C(=O)Nc3ccccc3)CC[C@H]2C)n1 [GSK2298859],Kd,PRKX,65 nM
Cc1ccc(NC(=O)Nc2ccc(Cl)c(C(F)(F)F)c2)cc1-c1ccc(C(=O)Nc2ccncc2)cc1 [GSK1398470],Kd,RAF1,340 nM
Cc1ccc(NC(=O)Nc2ccc(Cl)cc2)cc1-c1ccc(C(=O)Nc2ccncc2)cc1 [GSK1398472],Kd,RAF1,350 nM
Fc1ccc(-c2nn3cccc(F)c3c2-c2ccncc2)cc1 [GW475620],Kd,RET,> 10000 nM
CNCc1ccc2nc(NC(=O)c3ccc(C(C)(C)C)cc3)cn2c1,Kd,RIOK2,> 10000 nM
Nc1cccc(-c2ccc3c(N)n[nH]c3c2)n1 [GSK2192730],Kd,RIOK3,490 nM
CC(C)c1cc(-c2ccc3c(N)n[nH]c3c2)nc(N)n1 [GSK2250882],Kd,RIOK3,440 nM
